Measured values reported in PubChem BioAssay AID1159580 (chemical genetic matrix, 2015).
Among all 5,500 compounds or so, about 2,000 (36%) were called active. Not shown: some 18% with an inconclusive outcome. No stated cut-off is given here; in the data, active means normalized growth mostly below about 0.91 (no sharp cut-off); inconclusive means no clear call, values can overlap the other calls; inactive means mostly above about 0.92. The list shows a part of the results.

Experiment: chemical genetic growth profiling, strain panel (AID 1159580);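 further: tested at 20 µM; growth read once vehicle control cultures reached saturation at 30 °C; 1 = growth at the plate median or of vehicle wells; lower values mean less growth of the strain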
Settings: growth OD

Measured: normalized growth

CC(=O)/C=C\[C@@H]1[C@@]2(C)CCCC(C)(C)C2CC[C@@]1(C)O (some centres not stated)
inactive: S. cerevisiae deletion strains, locus YJR075W, strain HOC1, hits give low values 0.982 | S. cerevisiae deletion strains, locus YKL009W, strain mrt4, hits give low values 0.97 | S. cerevisiae deletion strains, locus YKL068W, hits give low values 0.984 | S. cerevisiae deletion strains, locus YKL085W, strain MDH1 (second series), hits give low values 0.977 | S. cerevisiae deletion strains, locus YKL085W, strain MDH1, hits give low values 0.977 | S. cerevisiae deletion strains, locus YKL160W, strain elf1, hits give low values 0.963 | S. cerevisiae deletion strains, locus YKL190W, strain CNB1, hits give low values 0.964 | S. cerevisiae deletion strains, locus YKR001C, strain vps1, hits give low values 0.975 | S. cerevisiae deletion strains, locus YKR026C, strain gcn3, hits give low values 0.979 | S. cerevisiae deletion strains, locus YKR091W, strain srl3, hits give low values 0.975 | S. cerevisiae deletion strains, locus YLL001W, strain dnm1, hits give low values 1.01 | S. cerevisiae deletion strains, locus YLL026W, hits give low values 0.991 | S. cerevisiae deletion strains, locus YLL041C, strain sdh2, hits give low values 0.968 | S. cerevisiae deletion strains, locus YLR027C, strain aat2, hits give low values 0.982 | S. cerevisiae deletion strains, locus YLR039C, strain RIC1, hits give low values 0.846 | S. cerevisiae deletion strains, locus YLR058C, strain SHM2, hits give low values 0.958 | S. cerevisiae deletion strains, locus YLR102C, strain apc9, hits give low values 0.973 | S. cerevisiae deletion strains, locus YLR113W, strain HOG1, hits give low values 0.951 | S. cerevisiae deletion strains, locus YLR221C, strain rsa3, hits give low values 1.01 | S. cerevisiae deletion strains, locus YLR258W, strain gsy2, hits give low values 0.981 | S. cerevisiae deletion strains, locus YLR262C, strain YPT6 (second series), hits give low values 0.939 | S. cerevisiae deletion strains, locus YLR262C, strain YPT6, hits give low values 0.843 | S. cerevisiae deletion strains, locus YLR268W, strain sec22, hits give low values 0.923 | S. cerevisiae deletion strains, locus YLR320W, strain mms22, hits give low values 1.01 | S. cerevisiae deletion strains, locus YLR330W, strain CHS5, hits give low values 0.974 | S. cerevisiae deletion strains, locus YLR342W, strain FKS1 (second series), hits give low values 0.957 | S. cerevisiae deletion strains, locus YLR342W, strain FKS1, hits give low values 0.968 | S. cerevisiae deletion strains, locus YLR357W, strain rsc2, hits give low values 0.998 | S. cerevisiae deletion strains, locus YLR370C, strain arc18, hits give low values 0.964 | S. cerevisiae deletion strains, locus YLR371W, strain rom2, hits give low values 1 | S. cerevisiae deletion strains, locus YLR384C, strain iki3, hits give low values 0.973 | S. cerevisiae deletion strains, locus YML016C, strain PPZ1, hits give low values 0.964 | S. cerevisiae deletion strains, locus YML032C, strain rad52, hits give low values 1.02 | S. cerevisiae deletion strains, locus YML120C, strain ndi1, hits give low values 0.971 | S. cerevisiae deletion strains, locus YML124C, strain tub3, hits give low values 0.979 | S. cerevisiae deletion strains, locus YMR058W, strain fet3, hits give low values 0.968 | S. cerevisiae deletion strains, locus YMR078C, strain ctf18, hits give low values 0.975 | S. cerevisiae deletion strains, locus YMR125W, strain sto1, hits give low values 0.958 | S. cerevisiae deletion strains, locus YMR129W, hits give low values 0.96 | S. cerevisiae deletion strains, locus YMR205C, strain PFK2, hits give low values 0.926 | S. cerevisiae deletion strains, locus YMR223W, strain ubp8, hits give low values 1.01 | S. cerevisiae deletion strains, locus YMR231W, strain pep5, hits give low values 0.972 | S. cerevisiae deletion strains, locus YMR263W, strain SAP30, hits give low values 0.947 | S. cerevisiae deletion strains, locus YMR307W, strain GAS1, hits give low values 1.08 | S. cerevisiae deletion strains, locus YNL067W, strain RPL9B, hits give low values 0.957 | S. cerevisiae deletion strains, locus YNL071W, strain lat1, hits give low values 0.961 | S. cerevisiae deletion strains, locus YNL128W, strain TEP1, hits give low values 0.927 | S. cerevisiae deletion strains, locus YNL153C, strain GIM3, hits give low values 0.951 | S. cerevisiae deletion strains, locus YNL183C, strain NPR1, hits give low values 0.947 | S. cerevisiae deletion strains, locus YNL209W, strain ssb2, hits give low values 0.986 | S. cerevisiae deletion strains, locus YNL233W, strain BNI4, hits give low values 0.942 | S. cerevisiae deletion strains, locus YNL248C, strain rpa49, hits give low values 0.952 | S. cerevisiae deletion strains, locus YNL250W, strain rad50, hits give low values 0.99 | S. cerevisiae deletion strains, locus YNL271C, strain bni1, hits give low values 0.991 | S. cerevisiae deletion strains, locus YNL298W, strain CLA4, hits give low values 0.984 | S. cerevisiae deletion strains, locus YNL307C, strain MCK1, hits give low values 0.948 | S. cerevisiae deletion strains, locus YNL322C, strain KRE1 (second series), hits give low values 0.989 | S. cerevisiae deletion strains, locus YNL322C, strain KRE1, hits give low values 0.965 | S. cerevisiae deletion strains, locus YNR049C, strain mso1, hits give low values 0.98 | S. cerevisiae deletion strains, locus YNR052C, strain pop2, hits give low values 0.98 | S. cerevisiae deletion strains, locus YOL006C, strain TOP1, hits give low values 0.867 | S. cerevisiae deletion strains, locus YOL012C, strain htz1 0.968 | S. cerevisiae deletion strains, locus YOL147C, strain pex11, hits give low values 0.987 | S. cerevisiae deletion strains, locus YOR001W, strain rrp6, hits give low values 0.95 | S. cerevisiae deletion strains, locus YOR061W, strain CKA2, hits give low values 0.944 | S. cerevisiae deletion strains, locus YOR069W, strain VPS5, hits give low values 0.977 | S. cerevisiae deletion strains, locus YOR070C, strain gyp1, hits give low values 0.968 | S. cerevisiae deletion strains, locus YOR080W, strain dia2, hits give low values 0.978 | S. cerevisiae deletion strains, locus YOR083W, strain WHI5, hits give low values 1.03 | S. cerevisiae deletion strains, locus YOR106W, strain vam3, hits give low values 0.982 | S. cerevisiae deletion strains, locus YOR136W, strain idh2, hits give low values 0.996 | S. cerevisiae deletion strains, locus YOR144C, strain elg1, hits give low values 0.97 | S. cerevisiae deletion strains, locus YOR184W, strain ser1, hits give low values 0.993 | S. cerevisiae deletion strains, locus YOR231W, strain MKK1, hits give low values 0.964 | S. cerevisiae deletion strains, locus YOR265W, strain rbl2, hits give low values 0.979 | S. cerevisiae deletion strains, locus YOR270C, strain vph1, hits give low values 0.909 | S. cerevisiae deletion strains, locus YOR290C, strain snf2, hits give low values 0.974 | S. cerevisiae deletion strains, locus YOR316C, strain cot1, hits give low values 0.977 | S. cerevisiae deletion strains, locus YPL051W, strain arl3, hits give low values 0.986 | S. cerevisiae deletion strains, locus YPL055C, strain LGE1, hits give low values 0.866 | S. cerevisiae deletion strains, locus YPL078C, strain atp4, hits give low values 0.97 | S. cerevisiae deletion strains, locus YPL106C, strain sse1, hits give low values 1.02 | S. cerevisiae deletion strains, locus YPL240C, strain hsp82, hits give low values 0.98 | S. cerevisiae deletion strains, locus YPL241C, strain CIN2, hits give low values 0.968 | S. cerevisiae deletion strains, locus YPL256C, strain CLN2, hits give low values 0.979 | S. cerevisiae deletion strains, locus YPR119W, strain clb2, hits give low values 0.985 | S. cerevisiae deletion strains, locus YPR141C, strain kar3, hits give low values 0.975 | S. cerevisiae deletion strains, locus YPR163C, strain tif3, hits give low values 0.973 | S. cerevisiae deletion strains, locus YPR167C, strain met16, hits give low values 0.971 | S. cerevisiae deletion strains, strain wtn01, hits give low values 0.94 | S. cerevisiae strains, strain wild type, hits give low values 0.967
active: S. cerevisiae deletion strains, locus YLR418C, strain cdc73, hits give low values 0.838
